IDE cell inh: cellular human IDE inhibition; P14735; HEK cells, FAbetaB cleavage, fluorescence polarization; inhibition, % at 5.59 µM; 0.41% of 320,000 active; AID 434962;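 active = percent inhibition above the average of all tested compounds plus 3 SD, set per screening campaign, cut at about 16% in these data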;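 also: IDE supplied by intact live HEK cells; FP after avidin binding of uncleaved biotin substrate so inhibition keeps polarization high; 0% = DMSO wells and 100% = 60 µM reference IDE inhibitor Ii1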
HDAC3 inhib: blocks human histone deacetylase 3; O15379; recombinant HDAC3, fluorogenic peptide/trypsin coupled, fluorescence; inhibition, % at 8.3 µM; 0.15% of 320,000 active; AID 2718; in the data active = inhibition above about 26%, passing the limit was not always enough; inconclusive = no clear call, values can overlap the other calls
IDE cell activ: IDE (human) activation, cell-based | P14735 | 0.073% of 340,000 active | activation, % at 5.96 µM | HEK cells, FAbeta-B cleavage, fluorescence polarization; 0% vehicle, 100% cell-free pure enzyme wells;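 active = activation above the mean of all tested compounds plus 3 SD, set per screening campaign, cut at about 17% in these data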
LANA-H2B inh: blocks KSHV LANA binding to histone H2A/H2B. Q9QR71. cell-free LANA-H2A/H2B peptide, fluorescence polarization. inhibition, % (no concentration beside the values). 0.6% of 320,000 active. AID 2629; in the data active = inhibition mostly above about 10%, no sharp cut-off; inactive = mostly below about 6.7%
Target sequence (Q9QR71 whole entry, looked up): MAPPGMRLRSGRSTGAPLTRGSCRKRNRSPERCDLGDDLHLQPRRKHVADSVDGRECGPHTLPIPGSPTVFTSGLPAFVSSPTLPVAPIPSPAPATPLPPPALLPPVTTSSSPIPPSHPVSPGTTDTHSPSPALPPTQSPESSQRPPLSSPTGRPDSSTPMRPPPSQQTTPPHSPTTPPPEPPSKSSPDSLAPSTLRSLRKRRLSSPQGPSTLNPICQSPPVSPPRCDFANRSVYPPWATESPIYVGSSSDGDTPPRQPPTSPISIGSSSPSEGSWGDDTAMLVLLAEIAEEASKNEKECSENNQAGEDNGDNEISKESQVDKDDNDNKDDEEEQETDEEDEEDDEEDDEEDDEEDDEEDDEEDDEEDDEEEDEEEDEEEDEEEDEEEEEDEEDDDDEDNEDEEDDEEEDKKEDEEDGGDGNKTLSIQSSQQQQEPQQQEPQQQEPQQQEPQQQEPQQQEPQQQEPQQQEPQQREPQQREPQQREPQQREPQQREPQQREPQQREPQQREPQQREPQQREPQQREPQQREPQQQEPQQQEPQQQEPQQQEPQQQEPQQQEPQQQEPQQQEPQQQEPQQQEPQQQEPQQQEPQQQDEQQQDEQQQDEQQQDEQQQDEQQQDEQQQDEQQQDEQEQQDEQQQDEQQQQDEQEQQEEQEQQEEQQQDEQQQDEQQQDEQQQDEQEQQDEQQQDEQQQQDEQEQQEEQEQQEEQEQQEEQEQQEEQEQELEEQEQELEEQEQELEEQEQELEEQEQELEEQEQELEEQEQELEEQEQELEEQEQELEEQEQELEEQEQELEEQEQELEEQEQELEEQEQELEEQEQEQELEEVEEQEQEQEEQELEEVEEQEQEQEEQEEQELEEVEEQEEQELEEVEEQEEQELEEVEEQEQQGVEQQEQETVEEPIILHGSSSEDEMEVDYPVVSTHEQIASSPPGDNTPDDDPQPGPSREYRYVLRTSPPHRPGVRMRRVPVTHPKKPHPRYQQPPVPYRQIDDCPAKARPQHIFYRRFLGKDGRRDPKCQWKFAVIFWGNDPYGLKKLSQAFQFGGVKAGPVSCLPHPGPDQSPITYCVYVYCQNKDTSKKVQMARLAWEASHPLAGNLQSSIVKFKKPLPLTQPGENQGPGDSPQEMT
IDE cell inh cf: confirmation of human insulin-degrading enzyme inhibitors in cells. 51% of 1,200 active. inhibition, % at 5.59 µM. HEK cells, FAbetaB cleavage, fluorescence polarization. shares compounds with IDE cell inh;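 active = mean inhibition across triplicate wells above the cutoff set by the earlier primary insulin-degrading enzyme screen, cut at about 16% in these data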;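 also: 0% = DMSO wells and 100% = 60 µM reference IDE inhibitor Ii1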
HEK293 tox: HEK cell cytotoxicity, counter-screen for IDE inhibitors | shares compounds with IDE cell inh | inhibition, % at 5.59 µM | 28% of 1,200 active | AID 449730 | HEK293 cytotoxicity, ATP luminescence; in the data active = inhibition above about 22%;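 also: 0% = vehicle wells and 100% = reference cytotoxic drug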
The depositor's hits bear a star; u = inconclusive; x = no result given; + = active, no number. Hits are enriched below; roughly 1.1% of the tested compounds scored in any of these assays.

SMILES	IDE cell inh	HDAC3 inhib	IDE cell activ	LANA-H2B inh	IDE cell inh cf	HEK293 tox
Cc1nc2ccc(NC(=O)c3ccc(Cl)c(S(=O)(=O)N(C)c4ccccc4)c3)cc2s1	26*	-3	-6	-5	3	54*
Cc1ccc(/C=N\NC(=O)/C(=C\Nc2nccc(C)n2)NC(=O)c2ccccc2)cc1	26*	x	-47	2	31*	10
CN(C(=O)COC(=O)c1cc2ccccc2cc1O)c1c(N)n(Cc2ccccc2)c(=O)[nH]c1=O	0	0	-4	-1	x	x
COc1ccc(-n2c(C)cc(/C=C3\SC(=S)N(Cc4ccco4)C3=O)c2C)cc1	17*	4	-8	-4	18*	11
CN(C)c1ccc(/C=C(\Cl)c2nc3ccccc3s2)cc1	2	0	0	4	x	x
CC(C(=O)NCc1ccc(Cl)cc1)n1cccc1C(=O)c1ccccc1 (stereo not drawn)	-10	5	2	19*	x	x
CC1=NN(c2ccccc2)C(=O)/C1=C/C=C/C=C/N(C)C	18*	9	-13	-22	11	27*
COc1ccc(OC)c(S(=O)(=O)N(C(C)=O)c2ccc3oc(=O)sc3c2)c1	6	6	-10	2	x	x
O=C(/C=C/c1ccco1)N(Cc1cccc(F)c1)C1CCS(=O)(=O)C1 (stereo not drawn)	-3	3	1	-1	x	x
CC(C)(CC(=O)O)CC(=O)N1CCN(c2nc3ccc(Cl)cc3s2)CC1	16*	0	-30	3	2	14
Cc1ccsc1C(=O)OCC(=O)N(Cc1ccccc1)C(C)C	16*	-4	2	-5	3	12
CC(C)(C)C(=O)/C=c1\[nH]c(=O)/c(=C\c2ccc(F)cc2)s1	-3	u	-2	2	x	x
COc1ccc(C(=O)Nc2nnc(SCC(=O)NCc3ccco3)s2)cc1OC	4	0	-3	-1	x	x
CC[n+]1c(/C=C/N(C)c2ccccc2)n(-c2ccccc2)c2ccc(-c3nc4ccccc4s3)cc21	57*	6	-29	-9	22*	118*
CCN1C(=O)[C@H]2[C@@H](c3ccc(-c4ccccc4)cc3)N3CCC[C@@]3(C(=O)OC)[C@H]2C1=O	5	0	4	0	x	x
CCOC(=O)C1=C(CSc2nc(C)cc(C)c2C#N)OC(N)=C(C#N)C1c1cccs1 (stereo not drawn)	23*	7	x	-6	3	5
COc1cc(/C=N\NC(=O)c2ccc(-c3ccccc3)cc2)cc(OC)c1O	19*	0	-12	-8	12	11
Cc1ccc2cc(C3CC(c4ccco4)=NN3S(C)(=O)=O)c(Cl)nc2c1 (stereo not drawn)	0	-2	-3	-8	x	x
C=CCN1C(=O)C(CC(=O)NCC)SC1=Nc1ccccc1OC (stereo not drawn)	5	1	4	0	x	x
COC(=O)c1ccc(-c2nc3ccccc3[nH]2)cc1	2	-333	2	0	x	x
COc1ccc(OC)c2c1C(=O)C(Cl)=C(Cl)C2=O	22*	-6	-102	-5	18*	125*
CCCCc1cc(=O)oc2c(C)c(OCC(=O)N3C[C@H]4C[C@@H](C3)c3cccc(=O)n3C4)ccc12	23*	2	-21	4	7	15
COc1cccc2c1C(=O)c1c(O)c3c(c(O)c1C2=O)CC(O)(C(=O)CO)CC3OC1CC(N(C)C)C(O)C(C)O1 (stereo not drawn)	x	x	0	x	x	x
O=C(C1=C[C@@H](C2CCCCC2)C[C@@H](OCc2ccc(CO)cc2)O1)N1CCN(Cc2ccccc2)CC1	19*	11	-12	1	5	15
CC(NC(=O)COC(=O)C1CCN(c2ccc(C(F)(F)F)cn2)CC1)c1ccc(Br)cc1 (stereo not drawn)	1	-2	-4	1	x	x
SMILES	IDE cell inh	HDAC3 inhib	IDE cell activ	LANA-H2B inh	IDE cell inh cf	HEK293 tox
Cn1ncc2c(Nc3ccc4ccccc4c3)ncnc21	32*	5	-58	7	4	10
O=C(O)CCCN=CC1=C(O)CNC1=O	-1	2	2	10	x	x
COc1ccc(CNc2ccc(C)c(C)c2)cc1	0	2	7	-1	x	x
CCc1ccc(NC(=O)C(C)Nc2ccc(S(=O)(=O)NC(C)=O)cc2)cc1 (stereo not drawn)	14	-4	-2	15*	x	x
COc1ccc(Cl)cc1NC(=O)CN(C)C(=O)c1ccc(N2CCCCCC2)c([N+](=O)[O-])c1	-4	17	2	0	x	x
CCCC(C(=O)NC(C)(C)C)N(CC1CCCO1)C(=O)CNS(=O)(=O)c1ccc(F)cc1 (stereo not drawn)	1	-4	-1	-5	x	x
CCOC(=O)/C(C#N)=C\c1ccc(CC)s1	0	7	-3	-5	x	x
O=C(Oc1ccc(N2C(=O)CCC2=O)cc1)c1ccco1	3	8	0	1	x	x
Cc1csc(=O)n1CCC(=O)NCc1ccc(F)cc1	-2	2	3	-3	x	x
CCCCN(C(=O)Nc1ccc(OCC)cc1)C1CCN(C(C)=O)CC1	-5	-1	-5	-1	x	x
COc1ccc(/C=C/C(=O)NCC(=O)N/N=C(\C)Cc2ccccc2)cc1	9	-6	6	-2	x	x
Cc1cccc(C(=O)NCC(=O)OC(C)C(=O)Nc2ccc(Cl)cn2)c1 (stereo not drawn)	16*	-8	1	5	0	12
COc1cccc2c1C(=O)c1c(O)c3c(c(O)c1C2=O)C[C@@](O)(C(C)=O)C[C@@H]3O[C@H]1C[C@H](N)[C@H](O)[C@H](C)O1	x	x	19*	x	x	x
COc1ccc2nc(NC(=O)CN(c3ccc(C)cc3)S(=O)(=O)c3c(C)nn(C)c3C)sc2c1	16*	-3	-1	0	5	15
CCOc1ccccc1CN1CCNC(=O)C1CC(=O)N(C)CCc1ccccn1 (stereo not drawn)	0	-4	5	1	x	x
COc1ccc(-c2noc(CCC(=O)N3CCN(c4ccccc4)CC3)n2)cc1	x	x	3	x	x	x
CCNC(=O)NC(=O)COC(=O)c1ccccc1SCC(=O)NC(=O)NCC	7	-82	0	-3	x	x
CC(C)(C)c1ccc(C2C(C(=O)c3ccco3)=C(O)C(=O)N2CC2CCCO2)cc1 (stereo not drawn)	-3	-10	1	-5	x	x
CCN(CC)c1ccc(-c2sc(Nc3ccccc3)n[n+]2-c2ccc(F)cc2)cc1	2	16	-7	-87	x	x
C=CCc1cccc(/C=C/c2cc(=O)c3ccccc3[nH]2)c1O	17*	4	-29	4	3	11
CSC1=NC(C)(C)C=C(/C=C/c2ccc(Cl)cc2Cl)N1	3	7	-5	-5	x	x
O=C(N/N=C/c1ccc(O)cc1O)c1ccc(CN2C(=O)c3cccc4cccc2c34)cc1	26*	-1	-27	-4	10	98*
CCCCN1C(=O)/C(=C/C=C2/CC(C)(C)CN2C)SC1=S	107*	14	-130	-121	149*	28*
Clc1ccc(/C=C/c2ncc[nH]2)c(Cl)c1	18*	-2	-18	-1	8	19
C=CCOC(=O)C1=C(C)NC(=O)NC1/C=C/c1ccccc1OC (stereo not drawn)	21*	-1	-10	-16	9	1
O=C(/C=C/c1ccc(N2CCC(c3ccccc3)=N2)cc1)c1ccccc1	112*	-5	x	0	63*	15
